“And” between values parts separate entries of the source, which are not always exact repeats. Equal values may be shown once. Compounds without any hit were thinned out: in the full panel of roughly 83,000, 20% have a hit.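 Step 1: grow cells in 96-well plates. Step 2: add test compound at a single concentration. Step 3: incubate 48 h. Step 4: record percent growth.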 The source made the active and inactive calls. Rule for the calls: active = growth percent below 10; inactive = the rest.

The text below walks through data of PubChem BioAssay (NCI).

Among the test systems are SR leukemia; RPMI-8226 leukemia; OVCAR-8 ovarian; OVCAR-5 ovarian; OVCAR-4 ovarian; SK-OV-3 ovarian; IGROV1 ovarian; OVCAR-3 ovarian; HS 578T breast; NCI/ADR-RES ovarian.
Holding throughout (assay): NCI-60 one-dose screen, 48 h (100 = growth as untreated, 0 = no growth, -100 = all killed)
Conditions in all cases: 10 µM unless noted

Turning to `CN(C)CC(CN(C)C)C(O)c1ccccc1` (stereo not given), the growth in the assay on SR leukemia was 111% (inactive); with RPMI-8226 leukemia, 108% (inactive); with OVCAR-8 ovarian, 104% (inactive); in the assay with OVCAR-5 ovarian, 106% (inactive); in the assay with OVCAR-4 ovarian, 102% (inactive); with SK-OV-3 ovarian it was 103% (inactive). The growth in the assay on IGROV1 ovarian is 106% (inactive); in the assay on OVCAR-3 ovarian, 115% (inactive); in the assay with HS 578T breast, 108% (inactive); with NCI/ADR-RES ovarian it was 100% (inactive).
On to `OCc1ccccc1F`, for which the growth is 92.6% (inactive) in the assay with SR leukemia; 106% (inactive) in the assay on RPMI-8226 leukemia; 83.3% (inactive) in the assay with OVCAR-8 ovarian; 76.9% (inactive) with OVCAR-5 ovarian; 97.5% (inactive) with OVCAR-4 ovarian; 87% (inactive) in the assay on SK-OV-3 ovarian. The growth in the assay on IGROV1 ovarian is 85.7% (inactive); in the assay on OVCAR-3 ovarian, 132% (inactive); in the assay with HS 578T breast, 109% (inactive); in the assay on NCI/ADR-RES ovarian it was 75.7% (inactive).
For `CCOC(=O)c1ccc(C(=N)N)cc1`, the growth is 103% (inactive) with SR leukemia; 89.7% (inactive) with RPMI-8226 leukemia; 105% (inactive) in the assay on OVCAR-8 ovarian; 120% (inactive) in the assay on OVCAR-5 ovarian; 107% (inactive) in the assay with OVCAR-4 ovarian; 108% (inactive) with SK-OV-3 ovarian. The growth with IGROV1 ovarian was 107% (inactive); in the assay on OVCAR-3 ovarian it was 102% (inactive); in the assay with HS 578T breast, 73.8% (inactive); with NCI/ADR-RES ovarian it was 100% (inactive).
`OCc1cccc(F)c1`: the growth in the assay with SR leukemia is 71.1% (inactive); in the assay with RPMI-8226 leukemia, 113% (inactive); in the assay on OVCAR-8 ovarian, 85.3% (inactive); in the assay on OVCAR-5 ovarian, 70.7% (inactive); in the assay with OVCAR-4 ovarian, 113% (inactive); with SK-OV-3 ovarian it was 91.7% (inactive). The growth in the assay with IGROV1 ovarian was 79.6% (inactive); in the assay on OVCAR-3 ovarian it was 125% (inactive); in the assay with HS 578T breast it was 124% (inactive); with NCI/ADR-RES ovarian, 76.5% (inactive).
With `CCC(C)(O)CCC(C)(O)CC` (stereo not given), the growth in the assay on SR leukemia was 97.4% (inactive); in the assay on RPMI-8226 leukemia, 108% (inactive); with OVCAR-8 ovarian, 102% (inactive); with OVCAR-5 ovarian, 114% (inactive); with OVCAR-4 ovarian it was 111% (inactive); in the assay on SK-OV-3 ovarian, 99% (inactive). Besides, the growth in the assay on IGROV1 ovarian was 103% (inactive); in the assay with OVCAR-3 ovarian it was 107% (inactive); with HS 578T breast, 108% (inactive); in the assay on NCI/ADR-RES ovarian it was 99.2% (inactive).
As for `CNc1ccc(Cl)cc1S(=O)(=O)c1ccccc1[N+](=O)[O-]`, the growth is 86.3% (inactive) and 88.2% (inactive) with SR leukemia; 87.3% (inactive) with RPMI-8226 leukemia; 105% (inactive) in the assay with OVCAR-8 ovarian; 90.2% (inactive) and 105% (inactive) with OVCAR-5 ovarian; 87.6% (inactive) and 60.6% (inactive) in the assay with OVCAR-4 ovarian; 120% (inactive) and 110% (inactive) with SK-OV-3 ovarian. The growth in the assay with IGROV1 ovarian is 78.8% (inactive) and 104% (inactive); in the assay on OVCAR-3 ovarian, 105% (inactive) and 104% (inactive); with HS 578T breast it was 96.7% (inactive); in the assay on NCI/ADR-RES ovarian, 36.7% (inactive) and 90.6% (inactive).
On to `CC1CCC(=O)N1c1ccc(N)cc1` (stereo not given), for which the growth was 93.8% (inactive) with SR leukemia; 103% (inactive) with RPMI-8226 leukemia; 100% (inactive) in the assay on OVCAR-8 ovarian; 99.9% (inactive) with OVCAR-5 ovarian; 107% (inactive) with OVCAR-4 ovarian; 99.3% (inactive) in the assay with SK-OV-3 ovarian. The growth with IGROV1 ovarian is 101% (inactive); with OVCAR-3 ovarian, 108% (inactive); in the assay on HS 578T breast, 108% (inactive); in the assay with NCI/ADR-RES ovarian it was 106% (inactive).
As for `O=[N+]([O-])c1ccc(NC(c2ccccc2)c2ccc3cccnc3c2O)cc1` (stereo not given), the growth was 6.12% (active) with SR leukemia; 22% (inactive) in the assay on RPMI-8226 leukemia; 17% (inactive) in the assay on OVCAR-8 ovarian; 58.9% (inactive) with OVCAR-5 ovarian; 22.2% (inactive) in the assay with OVCAR-4 ovarian; 34.9% (inactive) with SK-OV-3 ovarian. Further, the growth in the assay with IGROV1 ovarian was 10.9% (inactive); in the assay with OVCAR-3 ovarian it was 30.7% (inactive); in the assay on HS 578T breast it was 35.6% (inactive); in the assay on NCI/ADR-RES ovarian it was 11.7% (inactive).
For the compound `C#CCOC(=O)C(N)CS` (stereo not given), the growth was 102% (inactive) in the assay on SR leukemia; 102% (inactive) in the assay with RPMI-8226 leukemia; 110% (inactive) in the assay on OVCAR-8 ovarian; 79.9% (inactive) in the assay on OVCAR-5 ovarian; 101% (inactive) with OVCAR-4 ovarian; 101% (inactive) in the assay on SK-OV-3 ovarian. For the same compound, the growth was 104% (inactive) in the assay on IGROV1 ovarian, 103% (inactive) in the assay with OVCAR-3 ovarian, 137% (inactive) with HS 578T breast and 102% (inactive) with NCI/ADR-RES ovarian.
As for `Cc1cc2nc3ccc(=[N+](C)C)cc-3sc2cc1N`, the growth was -4.11% (active) in the assay with SR leukemia; -10.3% (active) and -38.2% (active) in the assay with RPMI-8226 leukemia; 4.72% (active) and 7.29% (active) in the assay on OVCAR-8 ovarian; -57.5% (active) and -0.424% (active) in the assay with OVCAR-5 ovarian; 8.09% (active) in the assay with OVCAR-4 ovarian; 8.62% (active) and 45.8% (inactive) in the assay on SK-OV-3 ovarian. The growth in the assay on IGROV1 ovarian is -55.6% (active) and 10.3% (inactive); with OVCAR-3 ovarian, -15.2% (active) and -44% (active); in the assay on HS 578T breast it was 41.1% (inactive) and -0.376% (active); in the assay with NCI/ADR-RES ovarian, 1.81% (active) and 2.67% (active).
Regarding `CC(NC(=O)CCl)c1ccccc1` (stereo not given), the growth was 99.2% (inactive) in the assay with SR leukemia; 107% (inactive) in the assay with RPMI-8226 leukemia; 105% (inactive) with OVCAR-8 ovarian; 109% (inactive) in the assay on OVCAR-5 ovarian; 98.7% (inactive) in the assay on OVCAR-4 ovarian; 102% (inactive) in the assay on SK-OV-3 ovarian. For the same compound, the growth in the assay on IGROV1 ovarian is 104% (inactive); in the assay with OVCAR-3 ovarian, 102% (inactive); with HS 578T breast, 92.5% (inactive); in the assay with NCI/ADR-RES ovarian, 104% (inactive).
For the compound `COc1ccccc1OCC(O)CO` (stereo not given), the growth was 116% (inactive) and 124% (inactive) in the assay with SR leukemia; 76.7% (inactive) in the assay on RPMI-8226 leukemia; 115% (inactive) and 104% (inactive) in the assay with OVCAR-8 ovarian; 103% (inactive) in the assay on OVCAR-5 ovarian; 110% (inactive) and 101% (inactive) in the assay with OVCAR-4 ovarian; 106% (inactive) and 121% (inactive) with SK-OV-3 ovarian. In addition, the growth with IGROV1 ovarian was 123% (inactive) and 114% (inactive); in the assay with OVCAR-3 ovarian, 107% (inactive) and 125% (inactive); in the assay with HS 578T breast it was 61.7% (inactive) and 107% (inactive); in the assay with NCI/ADR-RES ovarian, 100% (inactive) and 107% (inactive).
